Inconclusive results are not listed. Active and inactive are the calls of the source. The call rests on the fitted dose curve; in most records, active means well fitted cell-killing curve with a large enough effect; inconclusive means small, poorly fitted or top-dose-only effect, or effect the other way; inactive means flat fitted curve, though single readings scatter.
Tests used:
Test in all cases: Primary qHTS to identify gynecologic anti-cancer compounds using libraries of approved drugs and bioactive compounds (AID 1345084); further: nearly all actives have a fitted effect of over 55% in size
C33A = details: Gynecologic cancer cell panel viability, ATPlite luminescence, 48 h; series mostly up to 57.5 µM
Outline: (§1)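 Measured: luminescence after ATPlite addition (15 min, RT). Exposure: 48 h, 37 C, 5% CO2.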

CAOV3 = details: Gynecologic cancer cell panel viability, ATPlite luminescence, 48 h; series mostly up to 57.5 µM
Outline: as §1

CASKI = details: Gynecologic cancer cell panel viability, ATPlite luminescence, 48 h; series mostly up to 57.5 µM
Outline: as §1

Es-2 = details: Gynecologic cancer cell panel viability, ATPlite luminescence, 48 h; series mostly up to 57.5 µM
Outline: as §1

HeLa = details: Gynecologic cancer cell panel viability, ATPlite luminescence, 48 h; series mostly up to 57.5 µM
Outline: as §1

Hek293T = details: Gynecologic cancer cell panel viability, ATPlite luminescence, 48 h, control line for the selectivity index; series mostly up to 57.5 µM
Outline: as §1

JEG-3 = details: Gynecologic cancer cell panel viability, ATPlite luminescence, 48 h; series mostly up to 57.5 µM
Outline: as §1

OV90 = details: Gynecologic cancer cell panel viability, ATPlite luminescence, 48 h; series mostly up to 57.5 µM
Outline: as §1

PA-1 = details: Gynecologic cancer cell panel viability, ATPlite luminescence, 48 h; series mostly up to 57.5 µM
Outline: as §1

Tov-21-G = details: Gynecologic cancer cell panel viability, ATPlite luminescence, 48 h; series mostly up to 57.5 µM
Outline: as §1

Tov112D = details: Gynecologic cancer cell panel viability, ATPlite luminescence, 48 h; series mostly up to 57.5 µM
Outline: as §1

SKOV3 = details: Gynecologic cancer cell panel viability, ATPlite luminescence, 48 h; series mostly up to 57.5 µM
Outline: as §1
On the % scale 0 is the no-effect control and ±100 the full control effect.

C/C=C/C=C/[C@@H]1O[C@](O)([C@H](CC)C(=O)NC/C=C/C=C(\C)[C@@H](OC)[C@@H](C)[C@@H]2O[C@H](/C=C/C=C/C=C(\C)C(=O)c3c(O)ccn(C)c3=O)[C@H](O)[C@@H]2O)[C@H](O)[C@H](O)C1(C)C
inactive: activity change, negative = cytotoxicity (C33A) 0.106% [at 11.6 µM] | activity change, negative = cytotoxicity (CAOV3) 11.3% [at 11.6 µM] | activity change, negative = cytotoxicity (CASKI) -1.78% [at 11.6 µM] | activity change, negative = cytotoxicity (Es-2) -3.84% [at 11.6 µM] | activity change, negative = cytotoxicity (HeLa) 12.5% [at 11.6 µM] | activity change, negative = cytotoxicity (Hek293T) -0.774% [at 11.6 µM] | activity change, negative = cytotoxicity (JEG-3) -3.88% [at 11.6 µM] | activity change, negative = cytotoxicity (OV90) -4.64% [at 11.6 µM] | activity change, negative = cytotoxicity (PA-1) -1.69% [at 11.6 µM] | activity change, negative = cytotoxicity (Tov-21-G) -0.814% [at 11.6 µM] | activity change, negative = cytotoxicity (Tov112D) -0.13% [at 11.6 µM]

C=C(C)[C@H]1CC[C@]2(C(=O)O)CC[C@]3(C)C(CCC4[C@@]5(C)CCC(=O)C(C)(C)C5CC[C@]43C)C12 (stereo partly drawn)
inactive: Potency (C33A) | Potency (CAOV3) | outcome (CASKI) | Potency (Es-2) | Potency (HeLa) | Potency (Hek293T) | Potency (JEG-3) | Potency (OV90) | Potency (PA-1) | Potency (Tov-21-G) | Potency (Tov112D)

C/C(CO)=C1/CCC23COC(C2)C(O)(C(=O)O)CCC13 (stereo not drawn)
inactive: Potency (C33A) | Potency (CAOV3) | outcome (CASKI) | Potency (Es-2) | Potency (HeLa) | Potency (Hek293T) | Potency (JEG-3) | Potency (OV90) | Potency (PA-1) | Potency (Tov-21-G) | Potency (Tov112D)

COc1cccc(OC)c1-c1cc(C(=O)N[C@@H](CC(C)C)C(=O)O)nn1-c1ccnc2cc(Cl)ccc12
inactive: Potency (C33A) | Potency (CAOV3) | outcome (CASKI) | Potency (Es-2) | Potency (HeLa) | Potency (Hek293T) | Potency (JEG-3) | Potency (OV90) | Potency (PA-1) | Potency (Tov-21-G) | Potency (Tov112D)

Cc1occc1C(=O)n1ccnc1
inactive: Potency (C33A) | Potency (CAOV3) | outcome (CASKI) | Potency (Es-2) | Potency (HeLa) | Potency (Hek293T) | Potency (JEG-3) | Potency (OV90) | Potency (PA-1) | Potency (Tov-21-G) | Potency (Tov112D)

O=C(O)Cn1nnc(-c2ccc(CN(CCCCOc3ccc(CN4CCCC4)cc3)CCc3ccccc3)cc2)n1
inactive: Potency (C33A) | Potency (CAOV3) | outcome (CASKI) | Potency (Es-2) | Potency (HeLa) | Potency (Hek293T) | Potency (JEG-3) | Potency (OV90) | Potency (PA-1) | Potency (Tov-21-G) | Potency (Tov112D)

Cc1cc(Cn2cnc3c2CC(C(=O)O)N(C(=O)C(c2ccccc2)c2ccccc2)C3)ccc1N(C)C (stereo not drawn)
inactive: Potency (C33A) | Potency (CAOV3) | outcome (CASKI) | Potency (Es-2) | Potency (HeLa) | Potency (Hek293T) | Potency (JEG-3) | Potency (OV90) | Potency (PA-1) | Potency (Tov-21-G) | Potency (Tov112D)

CC1(C)CC[C@]2(C(=O)O)CC[C@]3(C)C(=CCC4[C@@]5(C)CC[C@H](O)C(C)(C)C5CC[C@]43C)C2C1 (stereo partly drawn)
inactive: Potency (C33A) | Potency (CAOV3) | outcome (CASKI) | Potency (Es-2) | Potency (HeLa) | Potency (Hek293T) | Potency (JEG-3) | Potency (OV90) | Potency (SKOV3) | Potency (Tov-21-G) | Potency (Tov112D)

C=C1C(OC(C)=O)CCC2(C)CCC(C(C)(C)O)CC12 (stereo not drawn)
inactive: Potency (C33A) | Potency (CAOV3) | outcome (CASKI) | Potency (Es-2) | Potency (HeLa) | Potency (Hek293T) | Potency (JEG-3) | Potency (PA-1) | Potency (SKOV3) | Potency (Tov-21-G) | Potency (Tov112D)

C[C@@H]1C(=O)O[C@H](C)[C@H]1C[C@@H](O)[C@](C)(O)[C@H]1CC[C@@]2(O)C3=CC(=O)[C@@H]4C[C@@H](O)[C@@H](O)C[C@]4(C)C3CC[C@]12C (stereo partly drawn)
inactive: Potency (C33A) | Potency (CAOV3) | outcome (CASKI) | Potency (Es-2) | Potency (HeLa) | Potency (Hek293T) | Potency (JEG-3) | Potency (OV90) | Potency (SKOV3) | Potency (Tov-21-G) | Potency (Tov112D)

Fc1ccccc1-c1nc2ccn(Cc3ccc(-c4ccc(C(F)(F)F)cc4C(F)(F)F)nn3)cc-2n1
inactive: Potency (C33A) | Potency (CAOV3) | outcome (CASKI) | Potency (Es-2) | Potency (HeLa) | Potency (Hek293T) | Potency (JEG-3) | Potency (OV90) | Potency (Tov-21-G) | Potency (Tov112D)

OCC1OC(Oc2cc(O)cc(/C=C/c3ccc(OC4OC(CO)C(O)C(O)C4O)cc3O)c2)C(O)C(O)C1O (stereo not drawn)
inactive: Potency (C33A) | Potency (CAOV3) | outcome (CASKI) | Potency (Es-2) | Potency (HeLa) | Potency (Hek293T) | Potency (JEG-3) | Potency (OV90) | Potency (PA-1) | Potency (Tov-21-G) | Potency (Tov112D)

CC(C)C1(O)NC(=O)C(CC2(O)c3ccccc3N3C(=O)C(C)(C)NC32)n2c1nc1ccccc1c2=O (stereo not drawn)
inactive: Potency (C33A) | Potency (CAOV3) | outcome (CASKI) | Potency (Es-2) | Potency (HeLa) | Potency (Hek293T) | Potency (JEG-3) | Potency (OV90) | Potency (SKOV3) | Potency (Tov-21-G) | Potency (Tov112D)

Cc1c(-c2ccc3c(c2)OCO3)oc2ccc(C(O)C(C)O)cc12 (stereo not drawn)
inactive: Potency (C33A) | Potency (CAOV3) | outcome (CASKI) | Potency (Es-2) | Potency (HeLa) | Potency (Hek293T) | Potency (JEG-3) | Potency (PA-1) | Potency (Tov112D)

NC1(c2ccc(NC(=O)c3ccnc(-c4cc(C(=O)O)ccn4)c3)cc2)CC1
inactive: Potency (C33A) | Potency (CAOV3) | outcome (CASKI) | Potency (Es-2) | Potency (HeLa) | Potency (Hek293T) | Potency (JEG-3) | Potency (OV90) | Potency (SKOV3) | Potency (Tov-21-G) | Potency (Tov112D)

Cc1ccccc1NC(=O)Nc1ccc(CN2C(=O)N([C@@H](CC(C)C)C(=O)N[C@@H](CC(=O)O)c3ccccc3)C(=O)C2(C)C)cc1
inactive: Potency (C33A) | Potency (CAOV3) | outcome (CASKI) | Potency (Es-2) | Potency (HeLa) | Potency (Hek293T) | Potency (JEG-3) | Potency (OV90) | Potency (PA-1) | Potency (Tov-21-G) | Potency (Tov112D)

C[C@@H]1CC[C@]2(C(=O)O)CC[C@]3(C)C(=CCC4[C@@]5(C)C[C@@H](O)[C@@H](O)C(C)(C)C5CC[C@]43C)C2[C@]1(C)O (stereo partly drawn)
inactive: Potency (C33A) | Potency (CAOV3) | outcome (CASKI) | Potency (Es-2) | Potency (HeLa) | Potency (Hek293T) | Potency (JEG-3) | Potency (OV90) | Potency (Tov-21-G) | Potency (Tov112D)

Source: PubChem BioAssay (NCATS)
